# PAFAH1B3 FP inh = inhibitors of human PAFAH1B3. inhibition, % at 3.39 µM. recombinant PAFAH1B3, FP-rhodamine probe, fluorescence polarization. Q15102. AID 492972. hit rate 0.28% among 340,000;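 active = inhibition above the screen-wide average of all tested compounds plus 3 SD, cut at about 25% in these data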;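 also: 0% = enzyme with DMSO only and 100% = wells lacking PAFAH1B3 protein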
# Target sequence (Q15102 whole entry, looked up): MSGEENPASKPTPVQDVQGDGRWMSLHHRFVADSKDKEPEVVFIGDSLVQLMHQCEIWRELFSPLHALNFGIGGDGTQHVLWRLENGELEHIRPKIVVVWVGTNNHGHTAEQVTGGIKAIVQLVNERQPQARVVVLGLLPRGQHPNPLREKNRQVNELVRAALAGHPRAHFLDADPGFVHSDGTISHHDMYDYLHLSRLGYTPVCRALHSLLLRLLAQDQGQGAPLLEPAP
# PME-1 inh = PME-1 (human) inhibition | Q9Y570 | recombinant PME-1, FP-Rh probe fluorescence polarization | inhibition, % at 5.9 µM | hit rate 0.53% among 320,000 | AID 2130;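 active = inhibition above the campaign mean of all compounds plus 3 SD, cut at about 26% in these data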;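 also: competitive labeling of PME-1 active site by serine hydrolase directed probe; 0% = PME-1 with DMSO and 100% = wells lacking PME-1 enzyme; inhibitors block probe labeling so polarization falls and inhibition rises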
# Target sequence (Q9Y570 whole entry, looked up): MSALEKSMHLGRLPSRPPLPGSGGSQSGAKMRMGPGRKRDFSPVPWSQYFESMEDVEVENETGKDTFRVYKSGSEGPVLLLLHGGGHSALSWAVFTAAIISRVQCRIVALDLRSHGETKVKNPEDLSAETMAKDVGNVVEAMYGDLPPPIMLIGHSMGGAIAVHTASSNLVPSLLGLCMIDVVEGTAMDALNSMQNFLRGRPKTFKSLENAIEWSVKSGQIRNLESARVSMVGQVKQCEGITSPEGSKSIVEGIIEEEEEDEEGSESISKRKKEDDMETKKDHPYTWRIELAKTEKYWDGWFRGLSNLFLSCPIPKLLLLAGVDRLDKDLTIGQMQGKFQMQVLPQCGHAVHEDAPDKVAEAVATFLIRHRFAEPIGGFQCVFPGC
# Fam108B inh = blocks mouse Fam108B hydrolase in RBBP9 counter-screen; recombinant Fam108B, FP-Rh probe fluorescence polarization; inhibition, % at 9.51 µM; hit rate 0.33% among 300,000;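 active = inhibition above the screen mean inhibition plus 3 SD, computed separately per campaign, cut at about 18% in these data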;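 also: inhibitors lower polarization as less probe binds the enzyme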
# pPAFAH inh = inhibitors of human plasma PAF acetylhydrolase (pPAFAH); Q13093; recombinant pPAFAH, FP-rhodamine probe fluorescence polarization; inhibition, % at 3.39 µM; hit rate 1.5% among 330,000; AID 463082;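 active = inhibition above the mean inhibition across the screen plus 3 SD, cut at about 25% in these data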;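 also: inhibitors block binding of the rhodamine activity-based probe so polarization drops; 0% = enzyme with DMSO and 100% = wells lacking pPAFAH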
# PAFAH1B2 inh = inhibitors of human PAFAH1B2 | P68402 | recombinant PAFAH1B2, FP-rhodamine activity probe, fluorescence polarization | inhibition, % at 3.39 µM | hit rate 1.2% among 340,000;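 active = inhibition above the mean of all tested compounds plus 3 SD, cut at about 24% in these data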;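 also: 0% = enzyme with DMSO and 100% = wells lacking PAFAH1B2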
# PAFAH2 inh = PAFAH2 (human) inhibition | hit rate 0.99% among 340,000 | recombinant PAFAH2, FP-rhodamine activity probe, fluorescence polarization | Q99487 | AID 492956 | inhibition, % at 3.39 µM;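 active = inhibition above the mean over all tested compounds plus 3 SD, cut at about 30% in these data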;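 also: inhibitors block probe labeling of enzyme so polarization drops; 0% = enzyme with DMSO and 100% = wells lacking PAFAH2 protein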
# Starred values were filed as active, the others as inactive; nt = not tested or not shown. Shown are actives, neighbours in structure and some others; about 2.8% of the full set was active somewhere.
SMILES,PAFAH1B3 FP inh,PME-1 inh,Fam108B inh,pPAFAH inh,PAFAH1B2 inh,PAFAH2 inh
Cc1ccc(CNC(=O)COC(=O)c2nc(-c3ccccc3)oc2C)cc1,7.6,0.7,nt,7.6,-0.9,-1.7
CCc1ccc(NC(=O)COC(=O)CCC2CCCC2)cc1,10.2,-4.2,nt,21.6,7.9,20.1
O=S(=O)(c1ccc(Cl)cc1)c1cc(O)ccc1O,5.8,-1.0,-4.0,6.3,26.2*,2.6
O=S(=O)(Nc1ccc(S(=O)(=O)N2CCCCCC2)cc1)c1cccs1,-0.3,0.0,3.7,3.1,13.2,13.7
Cc1ccc2cc(CCNS(=O)(=O)c3ccc(Br)cc3)c(=O)[nH]c2c1C,-6.1,2.5,1.1,3.9,29.9*,4.4
CN(C)C(=O)c1cc(C(=O)c2ccc(F)cc2C(F)(F)F)c[nH]1,5.9,4.8,-3.6,29.8*,5.3,1.8
Cc1ccc(SCC(=O)NNC(=O)c2cncc(Br)c2)cc1,10.0,nt,nt,1.7,28.9*,-3.8
COc1cc(/C=C(\C#N)c2nc3c(s2)CCCC3)ccc1O,nt,-7.3,-1.3,35.2*,nt,nt
O=[N+]([O-])c1cccc(S(=O)(=O)Nc2ccc(S(=O)(=O)Nc3nccs3)cc2)c1,5.7,8.3,6.3,2.3,-0.4,2.2
CCOc1ccccc1C(=O)OCC(=O)Nc1ncc(C(F)(F)F)cc1Cl,11.2,2.4,0.9,26.8*,3.9,4.2
CCc1cc2ccccc2nc1SCC(=O)Nc1cc(OC)c(OC)cc1C(=O)O,8.6,9.6,2.0,33.2*,14.2,16.2
O=C1CS/C(=N\C(=O)N2c3ccccc3Sc3ccccc32)N1,-1.1,-7.1,3.7,26.3*,25.3*,-5.0
COc1ccc2c(CC(=O)NCc3ccc4c(c3)OCO4)coc2c1,-13.1,-7.5,-2.7,31.8*,3.1,-0.7
Cc1[nH]n(C(N)=S)c(=O)c1N=Nc1cccc([N+](=O)[O-])c1C,-2.4,6.7,4.5,13.6,-0.8,-4.3
Fc1cccc2sc(Nc3nc4cc5c(cc4s3)OCO5)nc12,4.0,71.9*,17.1,7.5,2.6,-3.9
COc1ccc2ccc3c(c2c1)N=C[C@]1(O3)N(C)c2ccccc2C1(C)C,1.7,44.6*,-0.7,32.7*,-2.2,5.0
O=C(OCCNc1ccc(C(F)(F)F)cc1[N+](=O)[O-])c1cc2ccccc2oc1=O,-4.7,-2.7,3.7,-3.7,8.0,-1.7
CC(C)(C)SCCNS(=O)(=O)c1ccc(Cl)cc1,nt,-7.0,1.4,31.1*,nt,nt
CC1CCC(NS(=O)(=O)c2ccc(Cl)nc2)CC1 (stereo not drawn),-8.6,-4.9,-1.0,-1.3,-2.5,4.5
COc1ccc(C(=O)Nc2ccc(NC(=O)c3ccccc3)cc2)cc1S(=O)(=O)N1CCOCC1,-3.0,-8.3,-3.4,4.8,0.0,-6.9
CCCCn1c(N)c(N(CCOC)C(=O)CCC2CCCCC2)c(=O)[nH]c1=O,3.7,6.7,nt,8.7,-3.0,1.3
COc1ccccc1NS(=O)(=O)c1ccc(N/N=C/c2ccccc2OCC(=O)O)c([N+](=O)[O-])c1,12.9,54.5*,7.6,28.6*,9.3,15.0
CCOc1ccccc1N1CC(O)=C(c2nc3ccccc3s2)C1=N,0.1,7.1,5.8,33.1*,1.2,14.2
CC(Sc1nc2c(c(=O)[nH]1)CCCC2)C(=O)Nc1ccccc1C#N (stereo not drawn),4.1,-5.0,-0.6,-2.5,5.8,-5.7
O=C(CSC1=NS(=O)(=O)c2cc(Cl)ccc2N1)NCc1ccccc1,6.9,6.8,1.7,2.6,13.3,2.6
SMILES,PAFAH1B3 FP inh,PME-1 inh,Fam108B inh,pPAFAH inh,PAFAH1B2 inh,PAFAH2 inh
Nc1c(C(=O)Nc2ccccc2F)sc2nc(-c3cccnc3)ccc12,3.0,11.1,-8.4,10.2,5.1,2.3
COc1ccccc1/C=c1\sc2nc(-c3ccccc3OC)nn2c1=O,-6.6,0.4,-12.4,7.2,-4.0,-17.6
CC(Nc1nc(-c2cccc(Br)c2)cs1)c1nc2cc(Cl)c(N3CCCCC3)cc2n1CCOCCO (stereo not drawn),4.1,8.7,1.0,4.3,8.8,5.7
O=C(OCC(=O)N1CCN(c2ccccc2)CC1)c1ccc(O)cc1O,4.8,-2.4,-0.8,-3.6,5.3,2.0
Cc1ccc(CNC(=O)Cn2cccc2C(=O)c2ccccc2C)cc1,7.0,-3.0,4.4,6.0,26.6*,1.3
COc1ccccc1CNC(=O)c1ccc2nc(N3CCOCC3)sc2c1,5.5,1.0,0.8,-8.4,6.7,-0.6
O=C(COC(=O)C1CC1)Nc1ccc(Cl)cc1Cl,12.7,2.7,nt,8.9,3.6,63.8*
CC1Nc2ccccc2C(=O)N1NS(C)(=O)=O (stereo not drawn),5.2,-4.8,3.5,27.7*,2.9,20.8
Cc1ccc(C(=O)NCC(=O)OCC(=O)Nc2cc(S(=O)(=O)N3CCOCC3)ccc2Cl)s1,10.4,nt,nt,0.4,4.6,5.2
COCCn1c(C)cc(C(=O)COC(=O)c2ccc3c(c2)NC(=O)CS3)c1C,5.9,-6.8,0.3,5.5,3.4,2.9
CCOC(=O)C1=C(COC(=O)CNC(=O)c2ccc(Cl)cc2Cl)NC(=O)NC1C (stereo not drawn),3.4,5.8,3.0,3.5,1.0,-2.0
O=c1c2[nH]c3ccccc3c2ncn1CCC1=CCCCC1,0.2,1.1,0.8,1.9,-2.5,1.1
C/C(=C\c1ccc2c(c1)OCO2)C1Nc2cccc3cccc(c23)N1,21.2,37.4*,nt,5.7,9.6,-9.4
CCN(C(=O)CSc1nc2ccccc2o1)c1c(N)n(Cc2ccccc2)c(=O)[nH]c1=O,-1.3,-3.0,4.9,28.9*,-1.1,-7.5
O=C1NC[C@@H](c2ccccc2)OC(=O)[C@H](Cc2ccc(F)cc2)C/C=C\C[C@@H]1CC(=O)N(CCO)Cc1ccccc1,5.0,nt,nt,2.8,10.2,0.3
O=C(CN1CCC(c2nc3ccccc3s2)CC1)NCc1cccs1,-2.7,39.9*,0.0,7.2,3.6,-7.2
Cc1ccc(-c2n[nH]c(=S)nc2-c2ccc(C)cc2)cc1,7.7,-1.7,3.1,3.8,6.2,-1.9
COc1ccc2cc(CNCCOCCOCCNCc3ccc4cc(OC)ccc4c3)ccc2c1,8.5,nt,nt,nt,1.3,0.4
COc1ccc(C2=NN(c3nc(-c4ccccc4)c(CC(=O)O)s3)C(c3ccco3)C2)cc1 (stereo not drawn),-7.3,-9.4,1.6,29.8*,-3.1,3.2
O=c1[nH]nc(SCc2ccccc2)n1C1CC2C=CC1C2 (stereo not drawn),0.8,3.0,-1.2,8.2,25.9*,-6.7
COc1cccc(CN(C)C(=O)CSC(C)C(=O)Nc2cc(C)on2)c1OC (stereo not drawn),4.4,-2.4,0.2,8.3,4.3,-2.4
N#Cc1cccnc1N1CCN(C(=O)c2cccc3c2C(=O)c2ccc(-c4ccc(F)cc4OCc4ccccc4)cc2S3(=O)=O)CC1,4.3,nt,nt,23.9,8.7,-3.8
CC1CCN(CC(CS(=O)(=O)c2ccc([N+](=O)[O-])cc2)N2CCC(C)CC2)CC1 (stereo not drawn),-4.1,1.9,2.9,4.8,3.1,0.5
COc1ccc(N(C(=O)c2snc(C(N)=O)c2N)C(C(=O)NC2CCCC2)c2cc(OC)ccc2OC)cc1 (stereo not drawn),-0.7,-3.5,-2.3,5.7,-4.9,0.9
NC(=O)C1(N2CCCCC2)CCN(CC(=O)Nc2ccc(Oc3ccccc3)cc2)CC1,-8.0,2.8,3.2,28.1*,1.5,5.9

# Source: PubChem (The Scripps Research Institute Molecular Screening Center)
